Laboratory results: PubChem BioAssay (EPA / NIEHS)
Several values for one entry are separate records, joined by “and”; a condition that tells them apart may be missing. Equal entries are not always repeated. Inconclusive results are not listed. Activity calls are given as the source filed them. Rule for the calls: active = hit-call score of the fitted dose curve at least 0.9, where 1 is the maximum; inconclusive = response in the unintended direction; inactive = score below 0.9.

Assay: ACEA_ER_AUC_viability: ACEA Biosciences xCELLigence Real-Time Cell Analysis on Estrogen Receptor Agonism for Viability (AID 2283782);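 note: hit means loss of impedance signal meaning reduced cell growth or viability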
Summary of the method: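 Read-out: real-time electrical impedance (RT-CES) area under curve, loss of signal taken as reduced viability, normalized to DMSO baseline. T-47D cells, charcoal-stripped serum medium, compounds up to 100 uM final, continuous exposure, 80 h.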

**Q.** With `CN(CCO)S(=O)(=O)C(F)(F)C(F)(F)C(F)(F)C(F)(F)C(F)(F)C(F)(F)C(F)(F)C(F)(F)F` as the molecule, how does the outcome read?
**A.** inactive

**Q.** With `CCCCCC(C)OC(=O)COc1ccc(Cl)c2cccnc12` (stereo not given) as the molecule, how does the outcome read?
**A.** inactive

**Q.** With `O=S(=O)(O)C(F)(F)C(F)(F)C(F)(F)C(F)(F)C(F)(F)C(F)(F)C(F)(F)C(F)(F)C(F)(F)C(F)(F)F` as the molecule, how does the outcome read?
**A.** inactive

**Q.** For `O=C(CC(=O)C(F)(F)C(F)(F)C(F)(F)F)c1cccs1`, which AC50 is on record?
**A.** 113 µM (active)

**Q.** For `CCCCCCCCC(C)=O`, which AC50 is on record?
**A.** 9.92 µM (active)

**Q.** Which outcome does the source give for `CCOC=C(C(=O)OCC)C(=O)OCC` here?
**A.** inactive

**Q.** Which AC50 does the source give for `OCC(F)(F)C(F)(F)C(F)(F)C(F)(F)C(F)(F)C(F)(F)C(F)(F)C(F)(F)C(F)(F)C(F)(F)C(F)(F)F` here?
**A.** 16.6 µM (active)

**Q.** For `O=C1C=CC(=O)N1c1cccc(N2C(=O)C=CC2=O)c1`, which AC50 is on record?
**A.** 23.6 µM (active)

**Q.** For `Cc1ccc(C(=O)c2ccccc2)cc1`, which AC50 is on record?
**A.** 72.3 µM (active)

**Q.** With `CCCCCCCCCCCC[N+](C)(C)Cc1ccccc1` as the molecule, how does the AC50 read?
**A.** 3.05 µM (active) and 5.69 µM (active)

**Q.** With `COC(O)c1ccccc1` (stereo not given) as the molecule, how does the outcome read?
**A.** inactive

**Q.** With `O=C(O)C(=O)O` as the molecule, how does the outcome read?
**A.** inactive

**Q.** For `COCN(COC)c1nc(N(COC)COC)nc(N(COC)COC)n1`, which outcome is on record?
**A.** inactive

**Q.** Which outcome does the source give for `O=C(O)CCC(F)(F)C(F)(F)C(F)(F)C(F)(F)C(F)(F)F` here?
**A.** inactive

**Q.** With `CCCCCCCCC1CCC(=O)O1` (stereo not given) as the molecule, how does the AC50 read?
**A.** 67.5 µM (active)

**Q.** For `CC(C)(C)c1ccc(O)c(O)c1`, which AC50 is on record?
**A.** 23.4 µM (active)

**Q.** Which outcome does the source give for `C=Cc1ccc(O)c(OC)c1` here?
**A.** inactive

**Q.** Which outcome does the source give for `CCCCC(CC)C(=O)OCCOCCOCCOCCOC(=O)C(CC)CCCC` (stereo not given) here?
**A.** inactive

**Q.** Which outcome does the source give for `CCCCCCC(C)(C)C(=O)O` here?
**A.** inactive

**Q.** With `CCC(C)c1nccnc1OC` (stereo not given) as the molecule, how does the outcome read?
**A.** inactive

**Q.** Which outcome does the source give for `C/C=C/C(=O)C1=C(C)CCCC1(C)C` here?
**A.** inactive

**Q.** With `O=C(O)C(F)(F)OC(F)(F)C(F)(F)OC(F)(F)C(F)(F)OC(F)(F)C(F)(F)C(F)(F)C(F)(F)F` as the molecule, how does the AC50 read?
**A.** 119 µM (active)

**Q.** For `CNNCc1ccc(C(=O)NC(C)C)cc1`, which outcome is on record?
**A.** inactive

**Q.** With `O=S(=O)(O)c1ccccc1` as the molecule, how does the outcome read?
**A.** inactive

**Q.** With `COc1cccc(O)c1` as the molecule, how does the outcome read?
**A.** inactive

**Q.** Which outcome does the source give for `CCOC(OCC)C(=O)c1ccccc1` here?
**A.** inactive

**Q.** With `Cc1cncc(C)c1` as the molecule, how does the AC50 read?
**A.** 12.1 µM (active)

**Q.** For `CC1CNCC(C)O1` (stereo not given), which outcome is on record?
**A.** inactive

**Q.** With `Cn1sccc1=O` as the molecule, how does the AC50 read?
**A.** 40.2 µM (active)

**Q.** For `c1cc[nH]c1`, which AC50 is on record?
**A.** 50 µM (active)

Assay: STM_H9_NormalizedViability: Cytotoxicity Assessment at 120 hours in the Stemina devTOX quickPredict H9 human embryonic stem cell (hESC)-based Assay (AID 2283784)
Summary of the method: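 Viability of the cell layer was taken from live-cell protease cleavage of a fluorogenic substrate after compound exposure of undifferentiated H9 stem cells, with replenishment each 24h. Fluorescence was normalized to vehicle (0.1% DMSO).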

**Q.** Which AC50 does the source give for `CC(C)(C)c1ccc(O)c(O)c1` here?
**A.** 86.5 µM (active)

**Q.** Which AC50 does the source give for `C=Cc1ccc(O)c(OC)c1` here?
**A.** 77.6 µM (active)

**Q.** Which outcome does the source give for `Cn1sccc1=O` here?
**A.** inactive

**Q.** Which outcome does the source give for `CC1=CC(=O)c2ccccc2C1=O` here?
**A.** inactive

**Q.** With `Oc1c(Cl)cc(Cl)cc1Sc1cc(Cl)cc(Cl)c1O` as the molecule, how does the outcome read?
**A.** inactive
